# From the supplement of paper PMC6555819
# Columns and labels:
# Assay in all cases: PBM binding z-score (relative to random genomic background probes); higher = stronger binding; sequences stand for … in GC…GCGATTGACAGCGTAGAATGAAGG
# [1] = tested on: PPARg:RXRa DBDmut IVT, anti-RXR (DBD mutation: RXRa K156A/R161A, NR concentration 270 nM, RXRa partner concentration 90 nM)
# Summary of the method: (§1)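 Each nuclear receptor dimer, without ligand, was incubated for 1 h on custom Agilent 4×180K protein-binding microarrays. Binding was detected with antibodies against each partner (one per run), and scanned fluorescence was regression-normalized. The binding z-scores are referenced to random human genomic background probes.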
# [2] = tested on: PPARg:RXRa IVT, anti-PPARg (NR concentration 270 nM, RXRa partner concentration 90 nM)
# Summary of the method: as §1
# [3] = tested on: PPARg DBDmut:RXRa IVT, anti-PPARg (DBD mutation: PPARg1 K132A/R137A, NR concentration 270 nM, RXRa partner concentration 90 nM)
# Summary of the method: as §1
# [4] = tested on: PPARg DBDmut IVT, anti-PPARg (DBD mutation: PPARg1 K132A/R137A, NR concentration 270 nM)
# Summary of the method: as §1
# [5] = tested on: PPARg homodimer (NR concentration 180 nM)
# Summary of the method: as §1
# [6] = tested on: PXR:RXRa (NR concentration 270 nM, RXRa partner concentration 90 nM)
# Summary of the method: as §1
# [7] = tested on: PXR homodimer (NR concentration 270 nM)
# Summary of the method: as §1
# [8] = tested on: RARa:RXR (NR concentration 270 nM, RXRa partner concentration 90 nM)
# Summary of the method: as §1
# [9] = tested on: RARa homodimer (NR concentration 270 nM)
# Summary of the method: as §1
# [10] = tested on: RARb:RXRa (NR concentration 270 nM, RXRa partner concentration 90 nM)
# Summary of the method: as §1
Sequence,PBM binding z-score [1],PBM binding z-score [2],PBM binding z-score [3],PBM binding z-score [4],PBM binding z-score [5],PBM binding z-score [6],PBM binding z-score [7],PBM binding z-score [8],PBM binding z-score [9],PBM binding z-score [10]
GCTGCTAGGTCAACTGATGGTCGGCTAAAGCTCG,4.58,4.01,0.404,-0.469,0.839,1.4,-0.734,2.31,-0.561,4.45
ATCTCGAGGTAACAAGTTCAGTGAAAGAGAGGAC,0.257,1.41,0.523,1.06,0.56,1.74,1.63,1.3,0.416,1.73
AATACAGGGTCATCGTAGGCTAGAGTACGCACAG,3.07,3.89,1.38,0.798,1.99,4.52,0.956,4.85,1.03,4.33
CCTACTGGGGCAAGGTCATTGATCAGTCAAAGCA,4.91,5.97,1.59,0.39,4.67,3.88,1.04,4.17,0.391,3.5
GCTCCTAGGTCAGGTTGGTCAGCTAACGGGTACG,3.08,2.33,0.131,-0.79,0.823,0.632,0.2,1.26,-0.173,3.58
CCTTACGGGTCACTGACAGGTTATCGCATTTGGA,3.47,3.69,0.381,0.623,2.57,3.78,-0.364,4.93,0.262,4.06
TCTAGCAGGCCAGAGGGACACTCAAGAGGTACGG,0.376,-0.183,-1.54,-1.73,-1.07,-0.803,-0.661,-1.02,-0.883,0.0919
TGTCAAAGTTCAAAGTTAACGTAAGTATCCACAC,0.374,4.24,1.16,1.99,2.65,5.04,4.24,4.46,1.12,5.12
ATACAAAGGTGATCGTGAGGTCGTTGATACTAAC,1.15,2.15,1.05,0.894,1.53,4.07,1.38,3,1.26,2.54
CGAACTAGGTCAGAACCGGACAGTGAAGGATGAT,7.36,7.01,0.829,-0.265,0.564,0.339,-0.0754,0.679,-0.208,2.85
TCTTGTTGGTCAAAGGTCACACACTCGAAATGCG,3.64,5.98,1.27,1.91,4.88,5.9,1.75,7.15,3.44,5.25
